Measurements published in PubChem BioAssay (NCI).
About 83,000 compounds went through this panel and 20% of them were active in at least one assay; those are over-represented in the sample as a whole.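 Single-dose data. Exposure time 48 hours. Values below 10 considered active.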 A number with no mark means an inactive call. The source made the active and inactive calls.

test system: MDA-MB-468 breast; assay: NCI-60 one-dose screen, 48 h (100 = growth as untreated, 0 = no growth, -100 = all killed); settings: 10 µM unless noted

Compound	growth
CC1=C(C(=O)/C=C/c2c[nH]c3ccccc23)C(c2ccccc2)NC(=S)N1 (stereo not given)	102%
Cc1ccc(C(C(N)=O)C(C(N)=O)c2ccccc2)cc1 (stereo not given)	105%
Cc1ccc(C2Oc3ccccc3C3CC(c4cccs4)=NN32)cc1 (stereo not given)	109%
CNC1CCc2c(sc(NC(=O)c3ccc(C(C)(C)C)cc3)c2C(N)=O)C1 (stereo not given)	-37.2% (active)
CN(C)S(=O)(=O)c1oc(-c2ccccc2)nc1C#N	35%
Cc1ccc(-c2nc(N3CCN(C(=O)c4ccc(OC(F)(F)F)cc4)CC3)c3ccccc3n2)cc1	93.8%
COc1ccc(-c2cnnn2-c2cc(OC)c3c(c2)OCO3)cc1	40.9%
Cc1cccc(-n2c(C)nc3ccc(NC(=O)NCCCl)cc3c2=O)c1	92.7%
Cn1nc(C(F)(F)F)cc1-c1cc(Cl)c(OCc2ccc(Cl)cc2)c(-c2ccc(Cl)c(C(F)(F)F)c2)c1O	-16.1% (active)
CCOC(=O)c1cc(-c2cccnc2)nc2c(Cl)cc(Cl)cc12	117%
CCc1ccc2c(c1)N(CCO)C1=C(C(=O)OC1)C2c1ccccc1 (stereo not given)	104%
COc1ccc(Nc2ccnc(N3CCN(c4ccnc5cc(Cl)ccc45)CC3)n2)cc1	-16% (active)
CCCC[N+]1(C)CCN=C1Cc1ccccc1 (stereo not given)	82.3%
COc1ccc(S(=O)(=O)Oc2ccc(-c3sc4cc(OS(=O)(=O)c5ccc(OC)cc5)ccc4c3C(=O)c3ccc(OCCN4CCCCC4)cc3)cc2)cc1	94.3%
COc1cc(C(=O)/C=C/c2c(C)n([O-])c3ccc(C)cc3[n+]2=O)cc(OC)c1OC	30.3%
CNC(=O)c1cc(Oc2ccc3nc(NC(=O)c4cc(C)cc(C)c4)sc3c2)ccn1	50.2%
O=C(c1ccc(F)cc1)C1CCN(CCn2c(=O)[nH]c3ccccc3c2=O)CC1	104%
Cc1ccc(NS(=O)(=O)c2ccccc2)c(NS(=O)(=O)c2ccccc2)c1	104%
O=C(/C=C\c1ccc2c(c1)OCO2)/C=C/c1ccc2c(c1)OCO2	20.3%
O=C(NCCCNc1nccc(-n2ccc3cccnc32)n1)c1c(F)cccc1F	101%

Compound	growth
COC1CC(O)C2=C(CC3C(/C(C)=C\CC=C(C)C)CCC3(C)O2)C1=O (stereo not given)	109%
CN(Cc1ccccc1)c1nc(Cl)c(C2CC(c3ccccc3)=NN2c2ccccc2)s1 (stereo not given)	98.7%
Oc1ccc(CSc2nnc(-c3ccc(Oc4ccccc4)cc3)o2)c2cccnc12	30.7%
COc1ncc(F)c(OC)n1	98.7%
CN=C1C=CC(=C(c2ccc(N(C)C)cc2)c2ccc(N(C)C)cc2)C=C1	-47.5% (active)
Cc1[nH]c(C(=O)Nc2ccccc2OCc2cccc(C(=O)N3CCC[C@@H](N)C3)c2)c(Cl)c1Cl	-74% (active)
O=C(O)/C=C/C(=O)c1ccc(Cl)cc1	124%
COc1cc2nc(-c3cccc4cccnc34)nc(NC3CCN(Cc4ccccc4)CC3)c2cc1OC	-78.5% (active)
Nc1c(C(=O)Nc2ccccc2)sc2nc3c(cc12)CCCCC3	-9.1% (active)
COC(=O)C(C)[C@H]1CC[C@@H]2[C@]1(C)CC=C1[C@]23C=C[C@]2(C[C@@H](OC(C)=O)CC[C@]12C)C(C(=O)OC)C3C(=O)OC (stereo not given in full)	94.1%
Cc1c(Cl)cccc1NC(=O)CCCl	108%
CCOC(=O)c1cn2c3c(cc(F)cc3c1=O)C(CC)c1ccccc1C2 (stereo not given)	99.4%
Cn1ccnc1C(=O)/C=C/c1ccc(CC(=O)NC2CCCCC2)cc1	-6.65% (active)
COc1ccc(C(=O)C2C(C#N)C(C#N)C3c4ccccc4C=CN23)cc1 (stereo not given)	64.8%
N#C/C(=C\c1ccc(-c2ccc(Cl)cc2)o1)c1nc(-c2ccco2)cs1	-26.7% (active)
CNCc1ccccc1CN(CC(=O)Nc1ccc2c(c1)CC1(C2)C(=O)Nc2ncccc21)C(=O)C(C)(C)C (stereo not given)	107%
CC1(C)OC(=O)CC1=O	100%
CCCCCC1CCCCN1C(=O)OCC (stereo not given)	150%
N#C/C(=C\c1ccc(-c2ccc(Cl)c(Cl)c2)o1)c1nc(-c2ccco2)cs1	-38.2% (active)
CN1CCN(c2c(F)cc(NC3=C(Cl)C(=O)c4ncccc4C3=O)cc2F)CC1	-46.6% (active)
